# Source: publication PMC7862700, “An all-to-all approach to the identification of sequence-specific readers for epigenetic DNA modifications on cytosine”
# Assays:
# Experiment in all cases: DAPPL (digital affinity profiling via proximity ligation, sequencing); 10 mM Tris-HCl pH 7.5, 50 mM NaCl, 1 mM DTT, 4% glycerol, room temperature, 30 min; GST-TFs on glutathione beads, 16-mer random dsDNA library, 0.1% formaldehyde crosslink after washing; high values mean tight binding
# FEV = target: T1, FEV (Homo sapiens, UniProt Q99581 1-238); conditions: protein: recombinant; tags: N-terminal GST; dsDNA, one strand shown
# T1 sequence: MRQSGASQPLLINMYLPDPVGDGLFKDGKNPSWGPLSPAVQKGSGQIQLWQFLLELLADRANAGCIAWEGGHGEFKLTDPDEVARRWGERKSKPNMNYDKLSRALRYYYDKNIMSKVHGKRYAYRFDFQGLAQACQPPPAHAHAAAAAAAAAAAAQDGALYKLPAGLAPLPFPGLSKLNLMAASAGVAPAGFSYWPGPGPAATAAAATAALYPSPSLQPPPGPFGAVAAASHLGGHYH
# Outline: (§1)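 After expression in yeast as GST fusions, human transcription factors were bound to glutathione beads, DNA-barcoded and mixed with a tag-only sample. The pools were incubated with 200 nmole of a 16-mer random double-stranded DNA library in Tris/NaCl/DTT/glycerol buffer (30 min, room temperature), washed and crosslinked with 0.1% formaldehyde. Proximity ligation with BsaI/T4 ligase ran for 1 h at 37 °C, before PCR amplification and sequencing on an Illumina NextSeq500. Binding signal is a hexamer's read frequency for a factor divided by its frequency for the tag-only sample.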
# ETV5 = ETV5 (Homo sapiens, UniProt P41161 1-510); conditions: protein: recombinant; tags: N-terminal GST; dsDNA, one strand shown
# Outline: as §1
# HSF1 = HSF1 (Homo sapiens, UniProt Q00613 1-529); conditions: protein: recombinant; tags: N-terminal GST; chain copies: 3; dsDNA, one strand shown
# Outline: as §1
# SPIC = target: T2, SPIC (Homo sapiens, UniProt Q8N5J4 1-248); conditions: protein: recombinant; tags: N-terminal GST; dsDNA, one strand shown
# T2 sequence: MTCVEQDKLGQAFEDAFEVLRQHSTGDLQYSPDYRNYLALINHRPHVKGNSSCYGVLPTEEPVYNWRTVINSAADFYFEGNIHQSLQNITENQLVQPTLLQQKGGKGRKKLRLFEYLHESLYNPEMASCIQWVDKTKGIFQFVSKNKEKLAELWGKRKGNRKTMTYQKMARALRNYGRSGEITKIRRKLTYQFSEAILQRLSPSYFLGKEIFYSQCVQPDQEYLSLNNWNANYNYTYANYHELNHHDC
# Outline: as §1
# ELF4 = ELF4 (Homo sapiens, UniProt Q99607 1-663); conditions: protein: recombinant; tags: N-terminal GST; dsDNA, one strand shown
# Outline: as §1
# ELK4 = target: T3, ELK4 (Homo sapiens, UniProt P28324-2 1-405); conditions: protein: recombinant; tags: N-terminal GST; dsDNA, one strand shown
# T3 sequence: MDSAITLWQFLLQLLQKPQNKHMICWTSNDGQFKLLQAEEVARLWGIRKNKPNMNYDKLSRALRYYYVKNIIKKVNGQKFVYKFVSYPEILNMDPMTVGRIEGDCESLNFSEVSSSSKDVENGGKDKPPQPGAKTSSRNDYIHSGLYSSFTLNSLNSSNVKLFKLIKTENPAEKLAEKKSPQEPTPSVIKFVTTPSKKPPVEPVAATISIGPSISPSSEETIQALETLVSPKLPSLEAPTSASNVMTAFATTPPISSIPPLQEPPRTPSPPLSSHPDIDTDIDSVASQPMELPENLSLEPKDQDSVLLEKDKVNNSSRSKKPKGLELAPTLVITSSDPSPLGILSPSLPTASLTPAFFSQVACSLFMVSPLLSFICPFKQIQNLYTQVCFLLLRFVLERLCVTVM
# Outline: as §1
# ETV2 = target: T4, ETV2 (Homo sapiens, UniProt O00321 1-342); conditions: protein: recombinant; tags: N-terminal GST; dsDNA, one strand shown
# T4 sequence: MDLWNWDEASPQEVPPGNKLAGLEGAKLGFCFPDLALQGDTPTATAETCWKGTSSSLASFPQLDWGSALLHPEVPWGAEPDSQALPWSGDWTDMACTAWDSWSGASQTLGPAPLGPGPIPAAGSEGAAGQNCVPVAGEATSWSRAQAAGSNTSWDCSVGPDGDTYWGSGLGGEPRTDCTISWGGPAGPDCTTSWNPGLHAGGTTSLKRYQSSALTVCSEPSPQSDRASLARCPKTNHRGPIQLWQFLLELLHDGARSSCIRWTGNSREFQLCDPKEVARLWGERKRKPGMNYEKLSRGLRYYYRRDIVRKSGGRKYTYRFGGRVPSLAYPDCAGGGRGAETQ
# Outline: as §1
# ELF3 = target: T5, ELF3 (Homo sapiens, UniProt P78545 1-371); conditions: protein: recombinant; tags: N-terminal GST; dsDNA, one strand shown
# T5 sequence: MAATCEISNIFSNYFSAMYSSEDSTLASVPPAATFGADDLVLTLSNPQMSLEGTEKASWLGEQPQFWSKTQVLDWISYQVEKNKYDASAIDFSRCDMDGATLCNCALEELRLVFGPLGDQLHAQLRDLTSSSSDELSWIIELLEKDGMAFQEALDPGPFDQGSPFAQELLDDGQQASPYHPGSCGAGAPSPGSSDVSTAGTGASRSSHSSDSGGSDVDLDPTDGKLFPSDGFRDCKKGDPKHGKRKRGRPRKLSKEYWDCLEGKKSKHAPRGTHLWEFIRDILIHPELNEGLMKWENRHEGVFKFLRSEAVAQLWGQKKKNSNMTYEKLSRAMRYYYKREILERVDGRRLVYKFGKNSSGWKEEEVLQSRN
# Outline: as §1
# CRX = CRX (Homo sapiens, UniProt O43186 1-299); conditions: protein: recombinant; tags: N-terminal GST; dsDNA, one strand shown
# Outline: as §1
# ETV1 = ETV1 (Homo sapiens, UniProt P50549 1-477); conditions: protein: recombinant; tags: N-terminal GST; dsDNA, one strand shown
# Outline: as §1
# ERF = target: T6, ERF (Homo sapiens, UniProt P50548 1-548); conditions: protein: recombinant; tags: N-terminal GST; dsDNA, one strand shown
# T6 sequence: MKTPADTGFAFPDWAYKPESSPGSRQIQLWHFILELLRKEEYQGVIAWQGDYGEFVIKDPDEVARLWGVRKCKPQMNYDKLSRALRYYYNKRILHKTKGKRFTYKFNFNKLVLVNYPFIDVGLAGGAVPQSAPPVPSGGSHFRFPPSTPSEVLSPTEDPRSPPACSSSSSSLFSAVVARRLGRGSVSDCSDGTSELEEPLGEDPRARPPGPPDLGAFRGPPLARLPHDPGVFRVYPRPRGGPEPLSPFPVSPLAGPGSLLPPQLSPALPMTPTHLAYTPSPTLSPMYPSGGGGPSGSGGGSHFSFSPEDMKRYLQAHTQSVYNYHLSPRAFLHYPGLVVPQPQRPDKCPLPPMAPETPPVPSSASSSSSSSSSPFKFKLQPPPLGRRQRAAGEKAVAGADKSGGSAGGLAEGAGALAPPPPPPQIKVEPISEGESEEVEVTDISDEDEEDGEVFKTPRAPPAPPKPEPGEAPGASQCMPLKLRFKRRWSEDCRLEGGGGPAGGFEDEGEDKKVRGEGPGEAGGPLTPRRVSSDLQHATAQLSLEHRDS
# Outline: as §1
# ETV3L = target: T7, ETV3L (Homo sapiens, UniProt Q6ZN32 1-361); conditions: protein: recombinant; tags: N-terminal GST; dsDNA, one strand shown
# T7 sequence: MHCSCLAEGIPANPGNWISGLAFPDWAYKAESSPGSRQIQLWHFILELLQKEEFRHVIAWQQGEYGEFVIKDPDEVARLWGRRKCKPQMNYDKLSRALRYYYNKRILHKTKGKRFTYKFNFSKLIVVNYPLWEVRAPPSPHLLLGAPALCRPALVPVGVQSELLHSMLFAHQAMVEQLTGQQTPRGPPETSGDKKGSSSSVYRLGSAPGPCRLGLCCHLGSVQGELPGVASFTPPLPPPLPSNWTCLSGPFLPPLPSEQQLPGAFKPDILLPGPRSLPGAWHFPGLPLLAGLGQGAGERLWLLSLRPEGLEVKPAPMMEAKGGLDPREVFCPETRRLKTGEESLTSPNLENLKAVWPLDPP
# Outline: as §1
# ETS2 = target: T8, ETS2 (Homo sapiens, UniProt P15036 1-469); conditions: protein: recombinant; tags: N-terminal GST; dsDNA, one strand shown
# T8 sequence: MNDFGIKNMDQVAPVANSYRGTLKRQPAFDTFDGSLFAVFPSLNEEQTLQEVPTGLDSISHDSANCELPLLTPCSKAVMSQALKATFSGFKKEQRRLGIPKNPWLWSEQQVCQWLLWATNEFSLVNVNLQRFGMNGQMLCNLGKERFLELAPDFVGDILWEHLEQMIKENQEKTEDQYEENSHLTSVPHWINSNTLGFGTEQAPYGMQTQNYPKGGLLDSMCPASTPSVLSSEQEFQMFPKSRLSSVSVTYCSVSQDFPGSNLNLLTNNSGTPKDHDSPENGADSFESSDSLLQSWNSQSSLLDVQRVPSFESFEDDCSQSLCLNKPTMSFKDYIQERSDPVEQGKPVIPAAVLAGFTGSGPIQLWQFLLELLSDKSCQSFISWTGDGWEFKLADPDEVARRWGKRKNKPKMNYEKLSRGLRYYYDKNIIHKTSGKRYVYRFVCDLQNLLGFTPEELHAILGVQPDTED
# Outline: as §1
# SPDEF = target: T9, SPDEF (Homo sapiens, UniProt O95238 1-335); conditions: protein: recombinant; tags: N-terminal GST; dsDNA, one strand shown
# T9 sequence: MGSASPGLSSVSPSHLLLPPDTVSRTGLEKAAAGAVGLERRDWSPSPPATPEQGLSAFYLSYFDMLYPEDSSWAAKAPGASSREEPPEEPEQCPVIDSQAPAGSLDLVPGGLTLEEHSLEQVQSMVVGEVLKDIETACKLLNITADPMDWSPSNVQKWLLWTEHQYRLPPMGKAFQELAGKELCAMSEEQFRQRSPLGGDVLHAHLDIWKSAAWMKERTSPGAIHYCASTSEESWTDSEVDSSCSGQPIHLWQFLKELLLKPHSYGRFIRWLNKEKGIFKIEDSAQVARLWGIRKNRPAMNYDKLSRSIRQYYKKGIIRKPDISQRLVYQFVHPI
# Outline: as §1
# ETV7 = target: T10, ETV7 (Homo sapiens, UniProt Q9Y603 1-341); conditions: protein: recombinant; tags: N-terminal GST; dsDNA, one strand shown
# T10 sequence: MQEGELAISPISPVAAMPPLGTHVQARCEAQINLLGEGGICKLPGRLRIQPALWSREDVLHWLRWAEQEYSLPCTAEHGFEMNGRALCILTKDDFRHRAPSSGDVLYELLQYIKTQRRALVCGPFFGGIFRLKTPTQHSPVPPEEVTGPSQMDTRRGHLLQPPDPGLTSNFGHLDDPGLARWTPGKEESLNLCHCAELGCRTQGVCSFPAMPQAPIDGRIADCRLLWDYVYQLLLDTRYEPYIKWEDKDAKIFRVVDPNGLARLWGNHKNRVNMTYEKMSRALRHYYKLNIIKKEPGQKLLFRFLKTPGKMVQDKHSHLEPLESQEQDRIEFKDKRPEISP
# Outline: as §1
# ELF5 = target: T11, ELF5 (Homo sapiens, UniProt Q9UKW6-2 1-255); conditions: protein: recombinant; tags: N-terminal GST; dsDNA, one strand shown
# T11 sequence: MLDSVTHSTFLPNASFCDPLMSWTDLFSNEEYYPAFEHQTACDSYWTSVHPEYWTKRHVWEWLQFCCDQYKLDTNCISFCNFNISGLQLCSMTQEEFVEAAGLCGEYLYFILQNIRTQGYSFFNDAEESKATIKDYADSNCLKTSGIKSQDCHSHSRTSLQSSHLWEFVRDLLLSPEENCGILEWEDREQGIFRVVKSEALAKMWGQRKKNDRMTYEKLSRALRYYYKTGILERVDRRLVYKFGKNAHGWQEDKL
# Outline: as §1
# ETV3 = target: T12, ETV3 (Homo sapiens, UniProt P41162-2 1-143); conditions: protein: recombinant; tags: N-terminal GST; dsDNA, one strand shown
# T12 sequence: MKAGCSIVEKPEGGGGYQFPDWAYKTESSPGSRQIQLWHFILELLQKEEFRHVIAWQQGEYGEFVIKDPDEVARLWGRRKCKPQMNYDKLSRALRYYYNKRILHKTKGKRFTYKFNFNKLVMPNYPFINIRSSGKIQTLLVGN
# Outline: as §1
# ETV6 = ETV6 (Homo sapiens, UniProt P41212 1-452); conditions: protein: recombinant; tags: N-terminal GST; dsDNA, one strand shown
# Outline: as §1
# Chain of HSF1 (Q00613 whole entry): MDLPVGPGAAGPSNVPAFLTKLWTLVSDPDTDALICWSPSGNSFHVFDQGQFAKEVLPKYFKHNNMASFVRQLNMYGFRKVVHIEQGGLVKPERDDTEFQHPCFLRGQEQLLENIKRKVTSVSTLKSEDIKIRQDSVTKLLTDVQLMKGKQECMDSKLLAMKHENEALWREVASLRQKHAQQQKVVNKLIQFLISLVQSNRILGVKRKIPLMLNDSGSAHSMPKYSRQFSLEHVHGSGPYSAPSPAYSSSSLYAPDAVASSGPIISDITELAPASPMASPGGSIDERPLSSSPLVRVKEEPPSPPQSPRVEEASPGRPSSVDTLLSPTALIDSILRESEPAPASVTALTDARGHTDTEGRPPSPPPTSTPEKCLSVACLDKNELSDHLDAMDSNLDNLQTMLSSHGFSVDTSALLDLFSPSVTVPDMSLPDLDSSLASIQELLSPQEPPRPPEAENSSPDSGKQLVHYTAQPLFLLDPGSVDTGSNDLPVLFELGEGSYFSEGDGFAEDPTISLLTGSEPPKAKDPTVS
# Chain of ETV1 (P50549 whole entry): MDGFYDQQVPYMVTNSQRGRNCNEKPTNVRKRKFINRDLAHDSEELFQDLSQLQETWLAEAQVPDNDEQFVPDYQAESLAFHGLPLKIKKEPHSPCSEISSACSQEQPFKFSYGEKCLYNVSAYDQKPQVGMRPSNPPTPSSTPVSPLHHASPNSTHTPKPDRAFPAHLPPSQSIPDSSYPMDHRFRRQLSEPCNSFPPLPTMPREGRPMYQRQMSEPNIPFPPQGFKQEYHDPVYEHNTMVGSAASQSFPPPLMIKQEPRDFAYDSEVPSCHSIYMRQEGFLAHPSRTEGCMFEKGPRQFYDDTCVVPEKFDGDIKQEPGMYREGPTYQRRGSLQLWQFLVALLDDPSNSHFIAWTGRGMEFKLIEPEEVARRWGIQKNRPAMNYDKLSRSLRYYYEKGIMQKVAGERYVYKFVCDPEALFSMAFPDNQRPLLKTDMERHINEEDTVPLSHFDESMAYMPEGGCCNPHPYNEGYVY
# Chain of ETV5 (P41161 whole entry): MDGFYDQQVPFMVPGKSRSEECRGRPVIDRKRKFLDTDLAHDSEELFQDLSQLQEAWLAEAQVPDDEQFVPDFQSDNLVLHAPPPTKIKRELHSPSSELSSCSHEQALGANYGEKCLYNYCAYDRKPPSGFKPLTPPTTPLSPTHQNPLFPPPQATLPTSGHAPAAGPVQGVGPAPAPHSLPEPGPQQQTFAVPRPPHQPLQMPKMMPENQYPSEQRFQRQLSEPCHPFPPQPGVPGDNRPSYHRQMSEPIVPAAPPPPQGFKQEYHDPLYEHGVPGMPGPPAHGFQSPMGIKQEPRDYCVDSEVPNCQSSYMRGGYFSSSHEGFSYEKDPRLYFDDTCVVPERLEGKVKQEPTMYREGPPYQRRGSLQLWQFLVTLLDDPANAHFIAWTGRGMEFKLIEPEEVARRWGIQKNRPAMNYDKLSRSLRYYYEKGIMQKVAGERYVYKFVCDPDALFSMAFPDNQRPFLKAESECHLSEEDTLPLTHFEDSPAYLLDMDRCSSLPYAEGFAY
# Chain of ELF4 (Q99607 whole entry): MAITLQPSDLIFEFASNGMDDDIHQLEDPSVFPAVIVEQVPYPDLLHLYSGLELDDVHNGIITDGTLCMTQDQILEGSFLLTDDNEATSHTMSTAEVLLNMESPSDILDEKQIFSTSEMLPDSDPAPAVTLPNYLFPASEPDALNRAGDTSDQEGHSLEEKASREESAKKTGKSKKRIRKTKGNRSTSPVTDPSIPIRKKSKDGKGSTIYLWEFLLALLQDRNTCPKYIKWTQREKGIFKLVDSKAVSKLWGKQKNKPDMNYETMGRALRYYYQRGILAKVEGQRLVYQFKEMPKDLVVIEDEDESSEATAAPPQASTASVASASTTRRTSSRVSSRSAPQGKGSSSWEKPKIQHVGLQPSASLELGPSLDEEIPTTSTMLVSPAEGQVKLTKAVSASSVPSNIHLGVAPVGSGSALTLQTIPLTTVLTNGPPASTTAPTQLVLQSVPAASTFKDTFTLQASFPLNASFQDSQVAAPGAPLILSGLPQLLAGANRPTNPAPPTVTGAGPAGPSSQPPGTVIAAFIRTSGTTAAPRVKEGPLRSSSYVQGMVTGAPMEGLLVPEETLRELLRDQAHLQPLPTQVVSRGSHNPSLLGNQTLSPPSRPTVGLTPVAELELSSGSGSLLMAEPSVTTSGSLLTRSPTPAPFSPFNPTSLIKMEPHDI
# Chain of ETV6 (P41212 whole entry): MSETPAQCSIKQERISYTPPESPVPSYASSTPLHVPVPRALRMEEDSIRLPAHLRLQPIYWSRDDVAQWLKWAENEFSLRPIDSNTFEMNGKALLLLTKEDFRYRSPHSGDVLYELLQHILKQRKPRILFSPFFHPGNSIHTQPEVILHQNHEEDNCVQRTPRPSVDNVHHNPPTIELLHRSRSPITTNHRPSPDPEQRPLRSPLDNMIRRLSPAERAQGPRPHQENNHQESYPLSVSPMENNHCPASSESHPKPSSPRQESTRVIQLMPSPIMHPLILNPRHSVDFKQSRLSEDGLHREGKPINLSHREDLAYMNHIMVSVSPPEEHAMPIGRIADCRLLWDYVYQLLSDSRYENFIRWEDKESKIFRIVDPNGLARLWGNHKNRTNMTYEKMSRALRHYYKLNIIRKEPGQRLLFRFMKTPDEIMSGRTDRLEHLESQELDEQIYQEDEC
# Chain of CRX (O43186 whole entry): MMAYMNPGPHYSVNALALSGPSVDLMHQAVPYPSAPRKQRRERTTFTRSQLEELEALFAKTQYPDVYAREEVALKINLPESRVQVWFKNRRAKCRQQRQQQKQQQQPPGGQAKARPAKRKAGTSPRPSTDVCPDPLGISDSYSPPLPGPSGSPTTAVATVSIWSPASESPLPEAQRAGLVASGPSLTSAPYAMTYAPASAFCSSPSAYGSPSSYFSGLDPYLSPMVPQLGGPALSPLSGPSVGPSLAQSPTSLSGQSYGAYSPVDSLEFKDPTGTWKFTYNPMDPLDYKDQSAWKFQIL
sequence,measurement,setting,value
CTTAAT,binding signal,FEV,"1.23 fold enrichment (6-mer frequency, TF over GST control)"
same,binding signal,ETV5,"1.27 fold enrichment (6-mer frequency, TF over GST control)"
same,binding signal,HSF1,"2.31 fold enrichment (6-mer frequency, TF over GST control)"
same,binding signal,SPIC,"1.32 fold enrichment (6-mer frequency, TF over GST control)"
same,binding signal,ELF4,"1.33 fold enrichment (6-mer frequency, TF over GST control)"
same,binding signal,ELK4,"1.22 fold enrichment (6-mer frequency, TF over GST control)"
same,binding signal,ETV2,"1.25 fold enrichment (6-mer frequency, TF over GST control)"
same,binding signal,ELF3,"1.35 fold enrichment (6-mer frequency, TF over GST control)"
same,binding signal,CRX,"3.69 fold enrichment (6-mer frequency, TF over GST control)"
same,binding signal,ETV1,"1.29 fold enrichment (6-mer frequency, TF over GST control)"
same,binding signal,ERF,"1.27 fold enrichment (6-mer frequency, TF over GST control)"
same,binding signal,ETV3L,"1.4 fold enrichment (6-mer frequency, TF over GST control)"
same,binding signal,ETS2,"1.37 fold enrichment (6-mer frequency, TF over GST control)"
same,binding signal,SPDEF,"1.25 fold enrichment (6-mer frequency, TF over GST control)"
same,binding signal,ETV7,"1.33 fold enrichment (6-mer frequency, TF over GST control)"
same,binding signal,ELF5,"1.25 fold enrichment (6-mer frequency, TF over GST control)"
same,binding signal,ETV3,"1.27 fold enrichment (6-mer frequency, TF over GST control)"
same,binding signal,ETV6,"1.25 fold enrichment (6-mer frequency, TF over GST control)"
